Measured values from the supplement of paper PMC9694430.
Where a name gives a salt, the structure may show the parent alone.

How the values were obtained:
Experiment in all cases: thermal shift delta Tm vs DMSO control; higher = stronger stabilization (binding)
Settings in all cases: 12.5 µM; protein concentration 2 µM
LOC_OS04G57630-cb004 = tested on: LOC_OS04G57630-cb004
Outline: (§1)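 Rice kinase domain constructs were expressed in E. coli, purified, and tested by differential scanning fluorimetry with compound added in DMSO. Each well of a 96-well plate held 19.5 μl of 2 μM kinase in 100 mM potassium phosphate pH 7.5, 150 mM NaCl, 10% glycerol and 5 × SYPRO Orange, and fluorescence was read from 25°C to 95°C at 0.05°C/s. The melting temperature shift is the mean of triplicates, taken against protein with DMSO alone after Boltzmann fitting.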

LOC_OS05G07850-cb002 = tested on: LOC_OS05G07850-cb002
Outline: as §1

LOC_OS05G16824-cb004 = tested on: LOC_OS05G16824-cb004
Outline: as §1

LOC_OS05G28520-cb001 = tested on: LOC_OS05G28520-cb001
Outline: as §1

LOC_OS05G30820-cb001 = tested on: LOC_OS05G30820-cb001
Outline: as §1

LOC_OS05G43570-cb004 = tested on: LOC_OS05G43570-cb004
Outline: as §1

LOC_OS06G16330-cb003 = tested on: LOC_OS06G16330-cb003
Chain of LOC_OS06G16330-cb003 (as listed by the source): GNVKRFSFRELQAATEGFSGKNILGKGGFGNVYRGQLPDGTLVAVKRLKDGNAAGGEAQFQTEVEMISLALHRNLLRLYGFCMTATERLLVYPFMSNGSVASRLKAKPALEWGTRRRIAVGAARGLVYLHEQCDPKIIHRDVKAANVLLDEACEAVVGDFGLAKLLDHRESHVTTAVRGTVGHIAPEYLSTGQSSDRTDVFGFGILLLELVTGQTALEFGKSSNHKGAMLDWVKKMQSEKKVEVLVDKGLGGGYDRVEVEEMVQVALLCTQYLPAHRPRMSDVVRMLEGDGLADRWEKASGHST
Outline: as §1

LOC_OS06G22820-cb001 = tested on: T1, LOC_OS06G22820-cb001
T1 sequence (whole entry): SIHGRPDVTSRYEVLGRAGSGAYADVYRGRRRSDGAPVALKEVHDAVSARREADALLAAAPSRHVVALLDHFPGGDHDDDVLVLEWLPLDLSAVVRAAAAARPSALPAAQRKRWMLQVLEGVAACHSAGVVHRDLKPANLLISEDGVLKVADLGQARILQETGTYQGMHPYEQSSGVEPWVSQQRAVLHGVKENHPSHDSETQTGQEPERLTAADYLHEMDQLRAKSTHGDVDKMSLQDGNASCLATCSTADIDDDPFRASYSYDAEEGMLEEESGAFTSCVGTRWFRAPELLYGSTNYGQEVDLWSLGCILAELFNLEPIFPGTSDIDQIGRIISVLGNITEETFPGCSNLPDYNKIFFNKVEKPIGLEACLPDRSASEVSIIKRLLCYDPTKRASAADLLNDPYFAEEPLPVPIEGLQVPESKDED
Outline: as §1

LOC_OS07G06570-cb004 = tested on: LOC_OS07G06570-cb004
Outline: as §1

LOC_OS07G07230-cb001 = tested on: LOC_OS07G07230-cb001
Outline: as §1

Compound	thermal shift delta Tm (LOC_OS04G57630-cb004)	thermal shift delta Tm (LOC_OS05G07850-cb002)	thermal shift delta Tm (LOC_OS05G16824-cb004)	thermal shift delta Tm (LOC_OS05G28520-cb001)	thermal shift delta Tm (LOC_OS05G30820-cb001)	thermal shift delta Tm (LOC_OS05G43570-cb004)	thermal shift delta Tm (LOC_OS06G16330-cb003)	thermal shift delta Tm (LOC_OS06G22820-cb001)	thermal shift delta Tm (LOC_OS07G06570-cb004)	thermal shift delta Tm (LOC_OS07G07230-cb001)
CNC(=O)c1ccc(Nc2ncc(C(F)(F)F)c(NCc3nccnc3N(C)S(C)(=O)=O)n2)cc1	2.75 °C	10.8 °C	9.21 °C	6.38 °C	4.15 °C	0.69 °C	5.49 °C	0.27 °C	0.66 °C	0.51 °C
CC1=C(C(=O)Nc2cc3cn[nH]c3cc2F)C(c2ccc(C(F)(F)F)cc2)CC(=O)N1 (stereo not given)	-0.15 °C	0.48 °C	-6.69 °C	-0.3 °C	0.33 °C	1.08 °C	-0.13 °C	0.24 °C	0.71 °C	0.37 °C
Cn1cc(-c2cnn3c(N)c(Br)c([C@@H]4CCCNC4)nc23)cn1	0.1 °C	6.22 °C	4.78 °C	0.02 °C	0.27 °C	0.29 °C	7.12 °C	0.34 °C	0.75 °C	0.55 °C
CC(C)(C)c1cc(NC(=O)Nc2ccc(-c3cn4c(n3)sc3cc(OCCN5CCOCC5)ccc34)cc2)no1 [Quizartinib (AC220)]	0.97 °C	1.54 °C	-1.62 °C	0.28 °C	0.82 °C	0.27 °C	0 °C	0.73 °C	1.04 °C	0.45 °C
CC(C)(O)CNc1ncc(-c2ccnc(Nc3ccnc(Cl)c3)n2)c(CC2CC2)n1	0.07 °C	7.44 °C	0.09 °C	0.75 °C	0.41 °C	0.5 °C	4.77 °C	0.62 °C	0.78 °C	0.71 °C
COc1ncc(-c2ccc3nccc(-c4ccnnc4)c3c2)cc1NS(=O)(=O)c1ccc(F)cc1F	0.93 °C	6.11 °C	2.11 °C	0.26 °C	0.47 °C	0.73 °C	2.61 °C	0.6 °C	0.86 °C	-0.21 °C
COc1cc2ncnc(Nc3cccc(Cl)c3F)c2cc1OC(=O)N1CCN(C)C[C@H]1C	0.65 °C	9.1 °C	-0.19 °C	0.6 °C	0.5 °C	0.72 °C	2.26 °C	0.6 °C	1.12 °C	0.94 °C
COc1ccc(-c2cc3nccn3c(Nc3ncccc3C(N)=O)n2)cc1OC	1.09 °C	10.1 °C	-0.07 °C	0.66 °C	0.59 °C	0.69 °C	4.18 °C	0.82 °C	0.73 °C	0.38 °C
CCNC(=O)Nc1ccc(-c2nc(N3CCOC[C@@H]3C)c3c(n2)C(C)(C)S(=O)(=O)C3)cc1	-0.03 °C	1.34 °C	0.19 °C	0.25 °C	0.2 °C	0.77 °C	-0.15 °C	0.67 °C	1.9 °C	0.66 °C
COc1cc(-c2cc(-c3ccc(N4CCNCC4)cc3)cnc2C)cc(OC)c1OC	0.42 °C	3.83 °C	0.31 °C	0.5 °C	0.25 °C	0.17 °C	2.03 °C	0.21 °C	0.35 °C	0.01 °C
CNC(=O)c1ccc(-c2cnc3ncc(Cc4ccc5ncccc5c4)n3n2)cc1F	0.55 °C	0.67 °C	-1.29 °C	0.04 °C	0.18 °C	0.63 °C	-2.08 °C	0.46 °C	1.26 °C	0.89 °C
Cc1cnc(Nc2ccc(N3CCN(C)CC3)cc2)nc1Nc1cccc(S(=O)(=O)NC(C)(C)C)c1	2.45 °C	10.4 °C	7.7 °C	1.9 °C	0.89 °C	0.98 °C	5.92 °C	0.43 °C	0.63 °C	-0.42 °C
CNC(=O)c1cc(Oc2ccc(NC(=O)Nc3ccc(Cl)c(C(F)(F)F)c3)cc2)ccn1 [Sorafenib]	2.09 °C	9.44 °C	1.37 °C	-0.04 °C	0.65 °C	1.2 °C	2.66 °C	1.5 °C	1 °C	-0.34 °C
C[C@H](Nc1ncnc2nc[nH]c12)c1cc2cccc(Cl)c2c(=O)n1-c1ccccc1 [Duvelisib (IPI-145, INK1197)]	-0.24 °C	0.17 °C	0.84 °C	0.82 °C	0.45 °C	0.49 °C	0.28 °C	0.69 °C	0.07 °C	12.2 °C
O=C(Nc1nccs1)C(c1cc(F)ccc1O)N1Cc2ccccc2C1=O (stereo not given)	0 °C	-0.08 °C	-0.86 °C	0.12 °C	0.61 °C	-0.04 °C	-0.29 °C	0.38 °C	1.35 °C	0.63 °C
Nc1cc(C(F)(F)F)c(-c2cc(N3CCOCC3)nc(N3CCOCC3)n2)cn1 [Buparlisib (BKM120, NVP-BKM120)]	0.52 °C	0.95 °C	-3.32 °C	0.28 °C	0.66 °C	0.71 °C	0.02 °C	0.75 °C	0.64 °C	-0.59 °C
Cc1[nH]c(/C=C2\C(=O)Nc3ccc(S(=O)(=O)Cc4c(Cl)cccc4Cl)cc32)c(C)c1C(=O)N1CCC[C@@H]1CN1CCCC1	2.32 °C	10.3 °C	0 °C	0.75 °C	0.48 °C	0.55 °C	6.03 °C	0.86 °C	0.77 °C	0.98 °C
CN1CC[C@H](c2c(O)cc(O)c3c(=O)cc(-c4ccccc4Cl)oc23)[C@H](O)C1 [Flavopiridol HCl]	0.77 °C	4.9 °C	0.91 °C	0.55 °C	0.9 °C	0.71 °C	3.57 °C	1.71 °C	0.71 °C	0.03 °C
CNC(=O)c1cc(Oc2ccc(NC(=O)Nc3ccc(Cl)c(C(F)(F)F)c3)c(F)c2)ccn1 [Regorafenib (BAY 73-4506)]	0.11 °C	1.47 °C	-2.37 °C	0.42 °C	0.34 °C	0.38 °C	-0.02 °C	0.83 °C	0.59 °C	0.35 °C
CC(C)c1cnn2c(NCc3ccccc3)cc(NCCCCCCN)nc12	-0.33 °C	-0.23 °C	-2.84 °C	0.27 °C	0.42 °C	0.43 °C	-0.05 °C	0.96 °C	1.35 °C	0.18 °C
